# SMN2 splice up – qHTS Assay for Enhancers of SMN2 Splice Variant Expression | HEK293 SMN2-luciferase splicing reporter, luminescence, 30-36 h | Potency, µM (titrated, usually from 46.1 µM), hits mostly activators | actives 2.8% (n = 210,000); also: nearly all actives have a fitted effect of over 55% in size
#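 qHTS luciferase splicing reporter: luminescence rises when SMN2 exon 7 is included in transfected HEK293 cells. Compound exposure lasted 30-36 h at 37C, with 4.5 mM final sodium butyrate as control, followed by a ONE-Glo read.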
# Luc counter – Counterscreen for Luciferase (Kinase-Glo TM) Inhibition | AID 1379, 2008 | Potency, µM (doses to about 38.3 µM), hits mostly inhibitors | Kinase-Glo luciferase, ATP luminescence, 8 min | actives 0.28% (n = 200,000); also: nearly all actives have a fitted effect of over 60% in size
#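 Light output from Kinase-Glo luciferase with luciferin and 10 uM ATP in 50 mM imidazole pH 7.2, KCl, MgCl2, Tween 20, BSA; compound pin-delivered, 8-min ambient incubation, then luminescence read.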
# NPC1 prom act – qHTS Assay for NPC1 Promoter Activators | Potency, µM (titrated, usually from 9.22 µM), most hits filed as activators | Huh7 NPC1 promoter luciferase reporter, 24 h | actives 2.4% (n = 320,000); also: nearly all actives have a fitted effect of over 60% in size
#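 In 1536-well qHTS, Huh7 cells harboring an NPC1 promoter–luciferase construct received compound for 24 h; activation was quantified by luminescence following luciferase reagent addition.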
# Rab9 prom act – qHTS Assay for Rab9 Promoter Activators; Huh7 Rab9 promoter-luciferase reporter, luminescence, 24 h; Potency, µM (highest dose often 9.22 µM), most hits filed as activators; actives 2.8% (n = 320,000); also: nearly all actives have a fitted effect of over 60% in size
#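 Huh7 cells stably carrying a Rab9 promoter-luciferase reporter, 1500 cells per well in OP-MEM I with 10% FBS, treated with compound 24 hours at 37C. Luciferase activity read by luminescence after 10 minutes with Amplite reagent.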
# ELG1 genotox – qHTS screen for small molecules that induce genotoxicity in human embryonic kidney (HEK293T) cells expressing luciferase-tagged ELG1 | HEK293T ELG1-luciferase reporter, luminescence, 16 h | Potency, µM (doses to about 46 µM), hits mostly activators | actives 1.3% (n = 330,000); also: nearly all actives have a fitted effect of over 60% in size
#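 Cells (2,000/well) expressing the ELG1-luciferase fusion are dosed by pin tool and kept 16 hr at 37 °C, 5% CO2. Signal comes from ONE-Glo luciferase reagent after 30 min at room temperature.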
# FLuc counter – qHTS profiling assay for firefly luciferase inhibitor/activator using purifed enzyme and Km concentrations of substrates (counterscreen for miR-21 project). Luciferin 4-monooxygenase (Photinus pyralis), P08659. purified FLuc, Km substrates, luminescence inhibition. Potency, µM (highest dose often 57.5 µM), usual class: inhibitors. actives 6.9% (n = 360,000); also: nearly all actives have a fitted effect of over 55% in size
# Target sequence (P08659 whole entry, looked up): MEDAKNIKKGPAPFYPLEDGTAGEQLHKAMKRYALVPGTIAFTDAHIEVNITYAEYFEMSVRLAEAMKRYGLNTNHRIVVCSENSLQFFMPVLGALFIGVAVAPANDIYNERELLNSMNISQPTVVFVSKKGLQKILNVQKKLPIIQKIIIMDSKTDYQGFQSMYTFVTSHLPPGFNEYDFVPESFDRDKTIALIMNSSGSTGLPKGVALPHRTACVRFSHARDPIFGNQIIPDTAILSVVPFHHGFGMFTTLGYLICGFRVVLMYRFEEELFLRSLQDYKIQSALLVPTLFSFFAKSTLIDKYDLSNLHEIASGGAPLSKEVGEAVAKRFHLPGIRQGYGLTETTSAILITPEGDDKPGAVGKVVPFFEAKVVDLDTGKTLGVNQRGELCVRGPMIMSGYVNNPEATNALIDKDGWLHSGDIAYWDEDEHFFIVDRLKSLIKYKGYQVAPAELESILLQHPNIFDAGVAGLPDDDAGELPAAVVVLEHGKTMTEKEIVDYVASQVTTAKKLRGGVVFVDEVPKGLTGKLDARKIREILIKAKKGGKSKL
#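 Purified P. pyralis luciferase (10nM final) with 10uM D-luciferin and 10uM ATP (Km levels) in 50mM Tris acetate pH 7.5, 10mM Mg acetate, 0.01% Tween-20, 0.05% BSA; qHTS 6-point titration, ~60 µM downward; luminescence read.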
# A number is an active result; – = inactive; ? = inconclusive; · = no result shown. An excerpt weighted towards active compounds, which were near 7.3% of everything screened. Calls follow the shape of the dose curve; as a rule, active = well fitted curve in the direction sought with a large enough effect; inconclusive = small, poorly fitted or top-dose-only effect, or another doubt; inactive = no such curve, though single readings can be large; an effect the other way counts as inactive or inconclusive.
SMILES,SMN2 splice up,Luc counter,NPC1 prom act,Rab9 prom act,ELG1 genotox,FLuc counter
COc1ccc(NC(=O)CSc2nc(-c3ccco3)cc(C(F)(F)F)n2)cc1OC,–,·,·,·,·,–
O=C(c1ccc(F)cc1)C(Cc1ccccc1)N1CCCCC1 (stereo unspecified),–,–,–,?,–,19µM
c1ccc(OCCSc2nc3ccccc3[nH]2)cc1,?,–,?,–,–,16.9µM
CCCCCn1c(=O)c(C(=O)Nc2nc3ccccc3[nH]2)c(O)c2ccccc21,·,·,–,–,–,–
C=CCn1c(O)c(C(C)=Nc2cc(OC)ccc2OC)c(=O)[nH]c1=O,–,–,–,–,23µM,–
O=C1NC(=O)C(=Cc2ccc(Oc3ccc([N+](=O)[O-])cc3)cc2)C(=O)N1,–,–,–,–,–,–
COC(=O)C1=C(c2ccc3ccccc3c2)C[C@@H]2CC[C@H]1N2C(=O)NCc1ccc(C(F)(F)F)cc1,·,·,–,–,–,–
Cc1cc(C=C2C(=O)N(C)C(=S)N(C)C2=O)c(C)n1-c1ccncc1,·,·,–,–,–,26.9µM
O=C(O)CCn1cc(C=C2C(=O)NC(=S)NC2=O)c(-c2ccccc2)n1,–,–,–,–,–,23.9µM
Cc1ccc(OCCOc2cccc(C=C3C(=O)NC(=O)NC3=O)c2)cc1,·,·,0.32µM,0.32µM,–,8.5µM
Cc1nc2ccc(OC(=O)c3ccccc3)cc2s1,·,·,–,–,–,8.49µM
CC(=O)OC(CC(=O)O)C[N+](C)(C)C (stereo unspecified),12.6µM,–,–,–,–,–
COc1ccccc1N(CC(=O)NC1CCCC1)C(=O)c1cnn(C(C)C)c1,?,–,?,?,–,15µM
Cc1nn(C(C)(C)C)c(C)c1/C=N/OC(=O)Nc1ccc(Cl)cc1,·,·,–,–,–,0.0953µM
O=C(O)c1cc[c]([Hg][Cl])cc1,–,?,–,–,–,6.75µM
CN(C)C1(CNC(=O)c2cc(S(=O)(=O)N3CCOCC3)c(Cl)cc2Cl)CCCCC1,·,·,–,–,–,–
O=C(CSc1ccccc1)N1CCC2(CC1)OCCO2,12.6µM,–,?,?,10.3µM,?
C=CCn1c(O)c(C(C)=NCc2ccco2)c(=O)[nH]c1=O,–,–,–,–,?,–
O=C(Oc1ccc2ccc(OC(=O)N3CCOCC3)cc2c1)N1CCOCC1,–,–,–,–,–,?
COC(=O)CN1C(=O)CN=C(c2ccccc2Cl)c2cc(Br)ccc21,·,·,–,–,–,–
COc1ccc2nc(NC(=O)CCc3nc(C4=CCN(C)CC4)no3)sc2c1,–,–,–,–,–,21µM
CCOc1ccccc1-n1c(O)c(C=Nc2ccc(N(CC)CC)cc2)c(=O)[nH]c1=O,–,–,–,–,–,19µM
COc1ccc(-c2coc3cc(OC(=O)N4CCOCC4)ccc3c2=O)cc1,·,·,–,?,–,24µM
CN1C(=O)N(C)C(=O)C2(Cc3c(nc4ccccn4c3=O)N3CCC(Cc4ccccc4)CC32)C1=O (stereo unspecified),–,–,–,–,–,–
O=Cc1cn(CCCOc2ccccc2)c2ccccc12,–,–,?,?,–,–
SMILES,SMN2 splice up,Luc counter,NPC1 prom act,Rab9 prom act,ELG1 genotox,FLuc counter
CC12CC[C@H]3[C@@H](CCC4(O)C[C@H](O)CCC34/C=N/NC(=O)c3ccc(O)cc3)C1(O)CCC2C1=CC(=O)OC1 (stereo partly specified),·,·,–,–,–,19µM
CCN(CC)c1ccc(/C=C2\C(=O)NC(=S)N(C)C2=O)o1,·,·,1.4µM,1.3µM,21µM,9.5µM
O=C(CN1CCN(Cc2ccc(Cl)cc2)C1=O)N1CCC2(CC1)OCCO2,–,–,–,–,–,–
CC(=O)O[C@@H]1CC[C@]2(C)C3CC[C@]4(C)C(=O)[C@H](O)CC4C3[C@@H](OC(C)=O)C[C@H]2C1 (stereo partly specified),·,·,·,·,–,·
CCOc1cccc(CNCCc2c(C)[nH]c3ccc(OC(F)(F)F)cc23)c1O,·,·,–,–,–,–
CN(C(=O)Oc1ccc(C(C)(C)C)cc1)c1ccccc1,–,–,–,?,?,24µM
Nc1c2c(nc3ccccc13)CCN(Cc1ccccc1)C2,·,·,–,–,–,23.9µM
CC(=O)c1cccc(OCC(=O)N2CCN(CC(=O)Nc3cccc(F)c3)CC2)c1,·,·,–,–,–,–
N#CC(C#N)=NNc1ccc(-n2ccc(C(F)(F)F)n2)cc1,·,·,–,–,–,15.1µM
CCN(CC)c1ccc(N=Cc2c(O)n(-c3ccccc3C)c(=O)[nH]c2=O)cc1,–,–,–,–,–,?
C[C@@H]1O[C@@H](O[C@H]2C[C@@H](O)[C@]3(CO)[C@H]4[C@H](O)C[C@]5(C)[C@@H](C6COC(=O)C6)CC[C@]5(O)[C@@H]4CC[C@]3(O)C2)[C@H](O)[C@H](O)[C@H]1O (stereo partly specified),0.794µM,–,–,–,–,–
Cc1ccc(-c2cc(-c3ccccc3)cc(-c3ccccc3)[n+]2-c2ccccc2C(=O)O)cc1,·,·,–,–,–,–
Cc1cccc(N=Cc2c(O)n(C)c(=O)n(C)c2=O)c1,·,·,–,–,–,–
Cc1ccc(-c2nc3ccc(Cl)cc3n2OC(=O)N(C)C)cc1,–,–,3.16µM,3.16µM,2.91µM,?
Cc1ccnc(SCc2nc3ccccc3s2)n1,11.2µM,–,?,3.55µM,9.2µM,6.75µM
CC[C@]12CCCN3CCC4(c5ccccc5NC4C(C(=O)O)C1)C32 (stereo partly specified),–,–,·,·,·,·
Cn1c(O)c(/C=N/c2ncccn2)c(=O)n(C)c1=O,–,–,–,–,–,–
CC12CC[C@H]3[C@@H](CCC4(O)C[C@H](O)CCC34/C=N/NC(=O)c3ccccc3F)C1(O)CCC2C1=CC(=O)OC1 (stereo partly specified),·,·,–,–,–,–
COc1ccccc1N(CC(=O)NC1CCCCC1)C(=O)c1cnn(C(C)C)c1,–,–,–,–,–,–
COc1ccc(OC)c(N2C(=O)NC(=O)C3(Cc4cc(C)ccc4N(C)C3)C2=O)c1 (stereo unspecified),–,–,–,–,–,–
C1=C(c2c[nH]c3ccccc23)CCN(Cc2ccccc2)C1,·,·,–,–,–,–
COc1ccc(C(CC(=O)N2CCC3(CC2)OCCO3)NS(=O)(=O)c2ccc(F)cc2)cc1 (stereo unspecified),–,–,–,3.5µM,–,–
C=CCn1c(O)c(C(C)=Nc2ccc(N(C)C)cc2)c(=O)[nH]c1=O,?,–,–,–,?,–
CCCC(c1nnnn1Cc1cccs1)N1CCN(c2nc3ccccc3s2)CC1 (stereo unspecified),–,–,–,–,–,–
COc1ccc(Cn2c(N)c(C(=O)NCc3ccco3)c3nc4ccccc4nc32)cc1,–,–,–,–,–,–
CCCC(C)c1nnc(NC(=O)CCS(=O)(=O)c2ccccc2)s1 (stereo unspecified),·,·,–,–,–,?

# Compound activity from PubChem BioAssay.
